For orientation: inhibition means the change of the read-out against control, counted positive when it falls.

Activity calls are given as the source filed them. No rule for the calls is given here.

A short description of this assay: Brca1-Bard1 BiLC signal decrease – luminescence, single concentration, counter-screen for Mdm2/MdmX interaction inhibitor project, confirmation (AID 504668). To be noted: Brca1/Bard1 bimolecular luciferase complementation counterscreen, at 8 µM, active compounds read high.
Consider `COc1ccc(C(=O)N/N=C(\Cc2ncc[nH]2)c2ccccc2)cc1`, for which the inhibition was 25.7% (active).

In the case of `CCOc1ccc(OCc2ccc(C(=O)NN=Cc3ccc[nH]3)cc2)cc1`, the inhibition was 28% (active). `CCCCN(CC)CCNC(=O)c1cc2c(-c3ccc(Cl)cc3)nn(C)c2s1`: the inhibition was 31.2% (active). In the case of `c1ccc(-c2noc(-c3ccc4ccccc4c3)n2)nc1` it was 27% (active). For `O=C(Nc1nc(-c2ccccn2)cs1)c1ccccc1-n1cnnn1`, the inhibition was 29.6% (active). Consider `O=C1c2ccccc2NC(c2ccc(Cl)cc2Cl)N1O` (stereo not given), for which the inhibition was 30.7% (active). For `Oc1c(Cl)cc(Cl)c(Cl)c1Cc1c(O)c(Cl)cc(Cl)c1Cl`, the inhibition was 26.8% (active). In the case of `CC1=[N+](C)c2ccc3ccccc3c2C1(C)C` it was 28.2% (active); in that of `O=C(Nc1cc(Cl)ccc1O)c1snnc1-c1ccccc1`, 23% (active). The value for `FC(F)(F)c1cnc(NNC(=S)Nc2ccc(Cl)cc2)c(Cl)c1` was 23.3% (active); that for `O=C(CCl)c1ccc2c(c1)CCN2C(=O)C1CC1` was 27% (active); that for `O=C(N/N=C/c1cc(Br)ccc1O)c1ccccc1Cl` was 35.3% (active). `CCOC(=O)c1cnc(-n2nc(C)cc2C)nc1NC1CCCCC1`: the inhibition was 30.1% (active). In the case of `COc1ccc([C@@H]2[C@@H]3C(=O)N(C(C)(C)C)C(=O)[C@@H]3[C@]3(Cc4ccc(Cl)cc4)C(=O)N(c4ccc(Br)cc4)C(=O)N23)cc1` it was 26.6% (active); in that of `O=C(CCl)NCc1c(Cl)cccc1-n1cccc1`, 35.6% (active); in that of `COc1ccccc1-c1cc(C(F)(F)F)nc(S(=O)(=O)CCCC(=O)NC(C)C)n1`, 31.4% (active).

On to `Cc1c(C(=O)Nc2cccc(Cl)c2)oc2ccc(S(=O)(=O)N3CCC4(CC3)OCCO4)cc12`, for which the inhibition was 32.3% (active). In the case of `O=C(CCl)Nc1cccc(S(=O)(=O)N2CCCCCC2)c1` it was 24% (active); in that of `CN1CCN(c2cc(N3CCN(C(=O)c4ccco4)CC3)c3c4c(onc24)-c2ccccc2C3=O)CC1`, 24.3% (active). Regarding `CCOc1cc(NC(=O)c2ccco2)c(OCC)cc1NC(=O)COc1ccccc1C`, the inhibition is 33.4% (active).

Consider `CC(C)(C)c1cc(NC(=O)CCl)n(-c2ccccc2)n1`, for which the inhibition is 24.1% (active). The value for `O=C(CSCC(=O)Nc1ccccc1)N/N=C/c1c(O)ccc2ccccc12` was 28.3% (active); that for `CCCCN(Cc1ccco1)C(=O)c1cc2c(=O)[nH]c3ccc(C)cc3c2s1` was 23.8% (active). In the case of `Cc1c(Cl)cccc1N/C(SCC(=O)N1CCCCCC1)=C(/C#N)c1nc2ccccc2s1` it was 36% (active). Turning to `Clc1ccc(Cn2ncc3c(NCc4ccco4)ncnc32)c(Cl)c1`, the inhibition is 31.2% (active).

`Cc1cc(C(=O)NC2CCCc3c2cnn3-c2cccc(C)c2C)no1` (stereo not given): the inhibition is 23.6% (active).

Consider `O=C(NC(Nc1ncc(S(=O)(=O)c2ccc([N+](=O)[O-])cc2)s1)(C(F)(F)F)C(F)(F)F)c1ccc(Cl)cc1`, for which the inhibition was 29.5% (active).

With `O=C(CSc1nnnn1-c1ccccc1)Nc1nsc(-c2ccccc2)n1`, the inhibition is 27.7% (active). As for `C=CCSc1nsc(NC(=O)Nc2ccc(F)cc2)n1`, the inhibition was 28% (active).

Consider `O=C(Nc1ccccc1)c1ccccc1NS(=O)(=O)c1ccc(Cl)s1`, for which the inhibition was 27.7% (active). In the case of `N=c1c(C(=O)NC2CCCCC2)cc2c(=O)n3ccccc3nc2n1Cc1ccco1` it was 33.2% (active); in that of `COc1ccc(C(NC(C)=O)c2cc(Cl)c3cccnc3c2O)cc1` (stereo not given), 29.3% (active). Regarding `COc1cccc(Nc2nc(NCCO)c3ccccc3n2)c1`, the inhibition was 27.7% (active). Take `O=C(CCl)Nc1cn(-c2ccccc2)nc1-c1ccc(F)cc1`: the inhibition was 32.9% (active). In the case of `O=C1c2cccc3c([N+](=O)[O-])ccc(c23)C(=O)N1c1nccs1` it was 27% (active). `C=CCn1c(CNc2ccc(C)cc2)nnc1SCC(=O)N/N=C/c1ccc(O)cc1O`: the inhibition is 35.6% (active). With `O=C1C(=C2SCCCS2)CC/C1=C\c1ccc(F)cc1`, the inhibition was 25.5% (active). In the case of `CC1CCN(Cc2c(C(=O)N/N=C/c3ccccc3O)nnn2-c2nonc2N)CC1` it was 32.5% (active); in that of `CC[C@]1(c2ccccc2OC)ON(c2ccccc2C(F)(F)F)C1=O`, 34.6% (active). For the compound `CCCCSc1nc(C)cc(SCC(=O)N/N=C/c2cccc(OC)c2O)n1`, the inhibition was 34.4% (active).

For the origin of these results see PubChem BioAssay.
